These results are taken from PubChem BioAssay AID720706 (Broad Institute, 2013).

Among all 350,000 compounds or so, about 5,500 (1.6%) were called active.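 The calls were made as follows: active = significant combined selectivity score with lowered wild-type GFP, culture density cut under 30%, mutant RFP and density less affected; inactive = any of these conditions unmet.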 The list comes from a sample in which actives are over-represented; it also holds similar structures and randomly drawn compounds.

The nature of this assay: reduced GFP signal of wild-type E. coli, primary screen, bacterial rRNA inhibitor project, GFP/RFP fluorescence, OD600, single point (AID 720706). Particulars: E. coli WT GFP vs humanized-ribosome RFP mutants, 24 h; GFP signal change (wild-type ribosome): stronger effect = lower value, DMSO median 0, no signal -100; OD600 change: measured here: OD600 growth, DMSO median 0, no signal -100; RFP signal change: measured here: RFP humanized mutant strains, DMSO median 0, no signal -100, concentration not given here.
With `Cc1ccc(CC2S/C(=C(/C#N)C(=O)N3CCOCC3)N(c3ccccc3)C2=O)cc1` (stereo not given), the GFP signal change (wild-type ribosome) is 7.88% (inactive), the OD600 change was 10.1% and the RFP signal change is -0.528%.
Taken in the same sequence, the figures for `COc1ccc2c3c(n(C)c2c1)[C@@H](CO)N(C(=O)CN1CCOCC1)CC31CCN(Cc2ccncc2)CC1` were 1.45% (inactive), 2.53% and -1.13%.
Taken in the same sequence, the figures for `COc1ccc(NS(=O)(=O)c2ccc(N3CCN(CCO)CC3)c([N+](=O)[O-])c2)cc1` were -3.32% (inactive), 8.86% and 0.35%.
Taken in the same sequence, the figures for `COc1ccc(NC(=O)N(C)C[C@@H]2Oc3ncc(-c4ccc(C#N)cc4)cc3C(=O)N([C@@H](C)CO)C[C@H]2C)cc1` were -1.74% (inactive), -0.24% and -0.855%.
`COCC(=O)N1CC(=O)N2[C@H](CO)[C@@H](c3ccc(C#CC4CCCCC4)cc3)[C@@H]2C1`: the GFP signal change (wild-type ribosome) was -1.52% (inactive), the OD600 change worked out at -39.4% and the RFP signal change was 13.9%.
The matching figures for `Cc1cc2ccccn2c1C(=O)c1cccc(S(=O)(=O)N2CCOCC2)c1`: -23.1% (active), -17.5% and 2.76%.
As for `Cc1ccc(S(=O)(=O)N(C)C[C@H]2Oc3c(NS(=O)(=O)c4cn(C)cn4)cccc3C(=O)N([C@@H](C)CO)C[C@H]2C)cc1`, the GFP signal change (wild-type ribosome) is 4.44% (inactive), the OD600 change is 5.92% and the RFP signal change is -0.801%.
Regarding `COc1ccc(OC)c(/C=C/C(=O)c2ccc3c(c2)OCO3)c1`, the GFP signal change (wild-type ribosome) is 0.015% (inactive), the OD600 change is -9.29% and the RFP signal change came to -8.02%.
As for `O=S1(=O)CC(N2CCN(Cc3ccccc3F)CC2)CN1Cc1cn(Cc2ccccc2)nn1` (stereo not given), the GFP signal change (wild-type ribosome) is 15% (inactive), the OD600 change was 11.5% and the RFP signal change was found to be 0.47%.
Taken in the same sequence, the figures for `CCCNC(=O)Nc1ccc2c(c1)C(=O)N(C)C[C@H](OC)[C@H](C)CN(Cc1ccncc1)[C@H](C)CO2` were 1.74% (inactive), 6.36% and -1.58%.
Turning to `S=c1[nH]nc(-c2cccs2)n1/N=C/c1cn(-c2ccccc2)nc1-c1ccc(Cl)cc1`, the GFP signal change (wild-type ribosome) was 5.75% (inactive), the OD600 change was 18.1% and the RFP signal change was 0.386%.
As to `C[C@H]1CCCCO[C@H](CN(C)C(=O)Nc2ccccc2)[C@@H](C)CN([C@@H](C)CO)C(=O)c2cc(NC(=O)c3ccncc3)ccc2O1`, the GFP signal change (wild-type ribosome) was -0.767% (inactive), the OD600 change is -2.38% and the RFP signal change was -0.401%.
With `CC1CN(S(=O)(=O)c2ccc(C(=O)Nc3sccc3C(N)=O)cc2)CC(C)O1` (stereo not given), the GFP signal change (wild-type ribosome) was -9.92% (inactive), the OD600 change was 0.73% and the RFP signal change came out at -4.68%.
As for `CCc1ccc(C2=CC(=O)CC(C)(C)C2=O)cc1`, the GFP signal change (wild-type ribosome) was 9.3% (inactive), the OD600 change is 6.63% and the RFP signal change was 1.11%.
With `O=C(NNC(=S)Nc1ccc(Br)cc1Cl)c1ccco1`, the GFP signal change (wild-type ribosome) was -55.5% (inactive), the OD600 change is -76.6% and the RFP signal change was determined as -26.1%.
Taken in the same sequence, the figures for `Cc1cccc(-c2ccc([C@@H]3[C@@H](CO)N4CCCCN(S(=O)(=O)c5cccs5)C[C@H]34)cc2)c1` were -37.8% (active), -24.1% and -1.67%.
Taken in the same sequence, the figures for `N#C[C@@H]1[C@H](c2ccc(-c3cccnc3)cc2)[C@H](CO)N1C(=O)C1CC1` were 1.69% (inactive), -1.23% and 1.92%.
In the case of `C[C@H](CO)N1C[C@H](C)[C@@H](CN(C)S(=O)(=O)c2ccc(Cl)cc2)Oc2ccc(NS(=O)(=O)c3cccs3)cc2CC1=O`, the GFP signal change (wild-type ribosome) was -3.83% (inactive), the OD600 change is -15.4% and the RFP signal change was 2.4%.
The matching figures for `Cc1ccc(S(=O)(=O)N(C)C[C@@H]2Oc3ccc(NS(=O)(=O)c4cccs4)cc3C(=O)N([C@@H](C)CO)C[C@H]2C)cc1`: -5.79% (inactive), -10.9% and 1.46%.
The matching figures for `COCC#Cc1ccc2c(c1)O[C@H](CN(C)Cc1ccc3c(c1)OCO3)[C@H](C)CN([C@H](C)CO)S2(=O)=O`: -2.4% (inactive), -9.34% and -0.135%.
The matching figures for `CO[C@H]1CN(C)C(=O)c2cc(NC(=O)C3CCCC3)ccc2OC[C@@H](C)N(C(=O)CC2CC2)C[C@@H]1C`: -2.32% (inactive), -1.4% and -2.08%.
Consider `Cc1nc2nc[nH]n2c(=O)c1C/C=C/c1ccccc1`, for which the GFP signal change (wild-type ribosome) is -22.4% (active), the OD600 change is 1.36% and the RFP signal change is -5.82%.
The matching figures for `COc1ccc(S(=O)(=O)N[C@@H]2CC[C@@H](CC(=O)N3CCC(Cc4ccccc4)CC3)O[C@@H]2CO)cc1`: 8.03% (inactive), -22.7% and 10.2%.
Taken in the same sequence, the figures for `COCCNC(=O)/C(C#N)=C/c1nc(N(C)C)n(-c2ccc(F)cc2)c1Cl` were 23.8% (inactive), 16.1% and 2.57%.
Regarding `COc1ccccc1-c1n[nH]nc1C1=CC(=O)CC(C)(C)C1`, the GFP signal change (wild-type ribosome) is -4.29% (inactive), the OD600 change was -12.1% and the RFP signal change amounted to -0.515%.
The matching figures for `CCCNC(=O)c1cc2c(c(-c3cccc(-c4ccc(C#N)cc4)c3)n1)[C@@H](CCO)N(C(=O)CC)C2`: -28.9% (active), -16.6% and 9.41%.
In the case of `COCC(=O)N[C@H]1C=C[C@H](CC(=O)N2CCCCC2)O[C@H]1CO`, the GFP signal change (wild-type ribosome) was 0.044% (inactive), the OD600 change was 2.08% and the RFP signal change amounted to 0.319%.
Taken in the same sequence, the figures for `CCC(=O)N(C)C[C@@H]1Oc2cc(C#CCOC)ccc2S(=O)(=O)N([C@@H](C)CO)C[C@@H]1C` were 2.66% (inactive), 5.66% and -0.769%.
`C[C@@H]1CCCCO[C@H](CN(C)S(=O)(=O)c2ccccc2)[C@@H](C)CN([C@H](C)CO)C(=O)c2cc(NC(=O)Nc3ccc(F)cc3)ccc2O1`: the GFP signal change (wild-type ribosome) is 4.23% (inactive), the OD600 change was 5.59% and the RFP signal change was -0.807%.
Take `Cc1ccc(OCCCC(=O)NC(C)c2ccccc2)c(C)c1` (stereo not given): the GFP signal change (wild-type ribosome) is -20.1% (active), the OD600 change was -9.71% and the RFP signal change is 4.93%.
